Bioassay records (PubChem BioAssay)
This excerpt belongs to a sample that is enriched for hits.
RE007 growth inh = less growth of the S. pombe RE007 Vpr strain. S. pombe RE007 Vpr strain, BacTiter-Glo ATP luminescence, 24 h. Potency, µM (series often up to 92.2 µM), actives largely listed as inhibitors. 360,000 compounds, 0.21% hits; active = well fitted falling curve with a large enough effect; also: nearly all actives have a fitted effect of over 50% in size
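Fission yeast RE007 carrying one integrated HIV-1 vpr copy, seeded at OD 0.01 in PMG+AL medium with 23 nL pinned compound. Grown 24 h at 30 degrees; viability read by BacTiter-Glo luminescence after 5 min.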
TbPYK inhibitor = blocks Trypanosoma brucei pyruvate kinase. Q57TT1. TbPYK enzyme, Kinase-Glo Plus ATP luminescence, 45 min. Potency, µM (titrated, usually from 76.8 µM), most hits filed as inhibitors. 410,000 compounds, 0.12% hits; also: nearly all actives have a fitted effect of over 50% in size
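Glycolytic pyruvate kinase of T. brucei was incubated with substrate, test compound and 130 uM ADP for 45 minutes at room temperature. Luminescent Kinase-Glo Plus signal was measured after 10 minutes.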
LmPK inhibitor = inhibitors of Leishmania mexicana pyruvate kinase; Q27686; purified LmPK, Kinase-Glo ATP luminescence, 1 h; Potency, µM (doses to about 57.5 µM), hits mostly inhibitors; 290,000 compounds, 0.37% hits
Target sequence (Q27686 whole entry, looked up): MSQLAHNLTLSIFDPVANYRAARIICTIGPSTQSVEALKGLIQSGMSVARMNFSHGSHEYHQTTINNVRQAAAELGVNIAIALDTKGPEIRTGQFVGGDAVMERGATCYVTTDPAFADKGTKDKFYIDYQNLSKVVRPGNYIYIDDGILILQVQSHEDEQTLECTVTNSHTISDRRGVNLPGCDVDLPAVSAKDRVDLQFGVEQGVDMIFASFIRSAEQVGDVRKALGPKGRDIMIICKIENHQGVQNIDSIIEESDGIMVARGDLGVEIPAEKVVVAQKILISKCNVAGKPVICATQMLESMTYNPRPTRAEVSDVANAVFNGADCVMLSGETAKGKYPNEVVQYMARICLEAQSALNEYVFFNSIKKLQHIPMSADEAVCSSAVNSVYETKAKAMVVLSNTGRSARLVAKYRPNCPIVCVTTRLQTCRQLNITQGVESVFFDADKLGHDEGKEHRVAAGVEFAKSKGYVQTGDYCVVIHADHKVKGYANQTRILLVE
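Kinase-Glo luminescence read after 1 h RT reaction of 0.1 nM LmPK with 0.5 mM PEP and 0.1 mM ADP. Activity scaled between uninhibited and enzyme-free controls.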
CHX counter = counter-screen hit for Shiga toxin inhibitors, cycloheximide; 300,000 compounds, 12% hits; cell reporter, cycloheximide protein synthesis inhibition counterscreen; max response, %; AID 2314; in the data active = max response mostly above about 13%, no sharp cut-off; inactive = mostly below about 14%; also: read at 38.3 µM for the half of the compounds with a filed dose
Shiga toxin inh = Shiga toxin inhibition; Vero cells, Shiga toxin protein synthesis inhibition reporter; inhibition, % at 38.7 µM; 290,000 compounds, 9.2% hits; AID 2315; in the data active = inhibition mostly above about 28%, no sharp cut-off; inactive = mostly below about 43%
Giardia FBPA inh = inhibitors of Giardia lamblia fructose-1,6-bisphosphate aldolase. purified Giardia FBPA. AID 2451. Potency, µM (series often up to 59.6 µM), usual class: inhibitors. 290,000 compounds, 0.71% hits. A8B2U2; also: nearly all actives have a fitted effect of over 55% in size
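40 nM FBPA preincubated 10 min at RT with compound (up to 57.5 uM final), then substrate plus GAPDH/TPI/NAD/arsenate coupling and diaphorase/resazurin added. Fluorescence read after 20 min at RT, 525/598 nm.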
Hits are given with their value; [ ] = dose if it differs, or a comment. Unless noted, calls follow the shape of the dose curve; as a rule, active = well fitted curve in the direction sought with a large enough effect; inconclusive = small, poorly fitted or top-dose-only effect, or another doubt; inactive = no such curve, though single readings can be large; an effect the other way counts as inactive or inconclusive.

How did Cc1cccc(NC(=O)NC(=O)c2ccccc2)n1 do in these assays?
RE007 growth inh: inactive; TbPYK inhibitor: inactive; LmPK inhibitor: inactive; CHX counter: inactive; Shiga toxin inh: 74; Giardia FBPA inh: inactive

How did Cc1ccc2nc(NC(=O)c3ccc(N4C(=O)CCC4=O)cc3)sc2c1 do in these assays?
RE007 growth inh: inactive; TbPYK inhibitor: inactive; LmPK inhibitor: inactive; CHX counter: 31; Shiga toxin inh: 51; Giardia FBPA inh: inactive

Results for O=C(NC1CCCC1)c1ccc(Br)c(S(=O)(=O)N2CCCCC2)c1 ?
RE007 growth inh: inactive; TbPYK inhibitor: inactive; LmPK inhibitor: inactive; CHX counter: inactive; Shiga toxin inh: inactive

Results for Cc1cccc(-n2c(O)c(/C=C/C=Nc3ccccc3)c(=O)[nH]c2=O)c1 ?
RE007 growth inh: inactive; TbPYK inhibitor: inactive; LmPK inhibitor: inactive; CHX counter: inactive; Shiga toxin inh: inactive; Giardia FBPA inh: inactive

What do the screens show for `COc1ccc2cc3cc(C(=O)NCc4ccc5c(c4)OCO5)oc3nc2c1`?
RE007 growth inh: inactive; TbPYK inhibitor: inactive; LmPK inhibitor: inactive; CHX counter: inactive; Shiga toxin inh: inactive; Giardia FBPA inh: inactive

Results for CC(=O)c1sc(NC(=O)c2ccc(Cn3cc(Br)cn3)o2)nc1C ?
RE007 growth inh: inactive; TbPYK inhibitor: inactive; LmPK inhibitor: inactive; CHX counter: inactive; Shiga toxin inh: inactive; Giardia FBPA inh: inconclusive

What do the screens show for `COc1ccc(OCC2CCCN(Cc3nc(CC4CC4)no3)C2)cc1` (configuration not stated)?
RE007 growth inh: inactive; TbPYK inhibitor: inactive; LmPK inhibitor: inactive; CHX counter: 19; Shiga toxin inh: inactive; Giardia FBPA inh: inactive

How did CCC(C(=O)N(C)Cc1ccccc1)n1nc(C)c2sc3ccccc3c2c1=O (configuration not stated) do in these assays?
TbPYK inhibitor: inactive

Results for COc1ccc(CNC(=O)c2ccc3c(c2)N(Cc2ccccc2)CCS3)cc1 ?
TbPYK inhibitor: inactive

How did CCC/C(=N\NC(=O)CNC(=O)/C=C/c1ccco1)c1ccccc1 do in these assays?
RE007 growth inh: inactive; TbPYK inhibitor: inactive; LmPK inhibitor: inactive; CHX counter: 13; Shiga toxin inh: inactive; Giardia FBPA inh: inactive

What do the screens show for `COc1ccc(CNC(=S)Nc2cccc(F)c2)cc1`?
RE007 growth inh: inactive; TbPYK inhibitor: inactive; LmPK inhibitor: inactive; CHX counter: 12; Shiga toxin inh: 28; Giardia FBPA inh: inactive

How did C[C@H](N)c1nnc(SCC(=O)N(C)C)o1 do in these assays?
RE007 growth inh: inactive; TbPYK inhibitor: inactive; LmPK inhibitor: inactive; CHX counter: 17; Shiga toxin inh: inactive; Giardia FBPA inh: inactive

How did Cc1cc(=O)oc2cc(NC(=O)C(CCCCN)NC(=O)C(CC3CCCCC3)NC(=O)OCC3c4ccccc4-c4ccccc43)ccc12 (configuration not stated) do in these assays?
CHX counter: inactive; Shiga toxin inh: inactive; Giardia FBPA inh: inactive

Results for CCOC(=O)c1nn(-c2ccc3ccccc3c2)cc1O ?
RE007 growth inh: inactive; TbPYK inhibitor: inactive; LmPK inhibitor: inactive; CHX counter: 39; Shiga toxin inh: 108; Giardia FBPA inh: inactive

How did CCCCN(CC)C(=O)Nc1ccc2c(c1)N(C)C(=O)c1ccccc1S2 do in these assays?
TbPYK inhibitor: inactive

How did COC(=O)C1CCN(C(=O)/C=C/c2ccccc2)CC1 do in these assays?
RE007 growth inh: inactive; TbPYK inhibitor: inactive; LmPK inhibitor: inactive; CHX counter: inactive; Shiga toxin inh: 41; Giardia FBPA inh: inactive

Results for COc1ccc(C(=O)Nc2cccnc2)cc1 ?
RE007 growth inh: inactive; TbPYK inhibitor: inactive; LmPK inhibitor: inactive; CHX counter: inactive; Shiga toxin inh: inactive; Giardia FBPA inh: inactive

Results for O=C(CSc1ccc(Cl)cc1)N1CCCC1 ?
RE007 growth inh: inactive; TbPYK inhibitor: inconclusive; LmPK inhibitor: inactive; CHX counter: 46; Shiga toxin inh: inactive; Giardia FBPA inh: inactive

How did O=c1cc(/C=C/c2ccccc2)oc2ccccc12 do in these assays?
RE007 growth inh: inactive; TbPYK inhibitor: inactive; LmPK inhibitor: inactive; CHX counter: 47; Shiga toxin inh: 107; Giardia FBPA inh: inactive

How did C/C(=N\NC(=O)c1ccc(CSc2nncn2C)cc1)c1ccc(C#N)cc1 do in these assays?
RE007 growth inh: inactive; TbPYK inhibitor: inactive; LmPK inhibitor: inactive; CHX counter: inactive; Shiga toxin inh: inactive; Giardia FBPA inh: inactive

How did CC(=O)NCCc1cc2ccc(C)c(C)c2[nH]c1=O do in these assays?
RE007 growth inh: inactive; TbPYK inhibitor: inactive; LmPK inhibitor: inactive; CHX counter: inactive; Shiga toxin inh: inactive; Giardia FBPA inh: inactive

Results for CCOC(=O)Cn1nnc(-c2ccc(S(C)(=O)=O)cc2)n1 ?
RE007 growth inh: inactive; TbPYK inhibitor: inactive; LmPK inhibitor: inactive; CHX counter: inactive; Shiga toxin inh: inactive; Giardia FBPA inh: inactive

What do the screens show for `Cc1ccc(NC(=O)N2CCC(n3c(C)nc4cccnc43)CC2)c(Cl)c1`?
TbPYK inhibitor: inactive

How did CCN(CC)c1ccc(NC(=O)COCc2cc(-c3ccc4c(c3)OCO4)on2)c(C)c1 do in these assays?
TbPYK inhibitor: inactive

Results for CCOc1ccc2[nH]c3c(NCC(C)C)ncnc3c2c1 ?
RE007 growth inh: inactive; TbPYK inhibitor: inactive; LmPK inhibitor: inactive; CHX counter: 33; Shiga toxin inh: 59; Giardia FBPA inh: inactive

What do the screens show for `CN(Cc1ccccc1)C(=O)c1ccc2c(c1)N(Cc1ccccc1Cl)C(=O)c1ccccc1S2`?
TbPYK inhibitor: inactive

How did CCOc1ccccc1NC(=O)c1ccc2[nH]c(C)c(C)c2c1 do in these assays?
RE007 growth inh: inactive; TbPYK inhibitor: inactive; LmPK inhibitor: inactive; CHX counter: 42; Shiga toxin inh: 43; Giardia FBPA inh: inactive

Results for c1ccc(-n2nc3c(ccc4cnnc43)[nH]2)cc1 ?
RE007 growth inh: inactive; TbPYK inhibitor: inactive; LmPK inhibitor: inactive; CHX counter: 43; Shiga toxin inh: 83; Giardia FBPA inh: inactive

What do the screens show for `COc1cccc(Cn2c(=O)c(-c3cccs3)nc3cnc(N(C)C)nc32)c1`?
Giardia FBPA inh: inactive

Results for c1ccc2c(N3CCNCC3)nc(-c3ccoc3)nc2c1 ?
Giardia FBPA inh: inactive

What do the screens show for `Cn1c(=O)[nH]c2nnc(-c3ccc(Cl)c(Cl)c3)nc2c1=O`?
RE007 growth inh: inactive; TbPYK inhibitor: inactive; LmPK inhibitor: inconclusive; CHX counter: 25.5; Shiga toxin inh: 50.3; Giardia FBPA inh: inconclusive

Results for COc1ccc(C(=O)NC2CCCCCC2)cc1S(=O)(=O)Nc1ccc(Br)cc1 ?
RE007 growth inh: inactive; TbPYK inhibitor: inactive; LmPK inhibitor: inactive; CHX counter: 18; Shiga toxin inh: 56; Giardia FBPA inh: inactive

What do the screens show for `CC(CNC(=O)c1cc2cc(S(=O)(=O)N3CCCCC3)ccc2n1C)c1ccccc1` (configuration not stated)?
TbPYK inhibitor: inactive

How did NC(=O)C1CC(=O)N(c2ccc(OCc3ccc(F)cc3)cc2)C1 (configuration not stated) do in these assays?
RE007 growth inh: inactive; TbPYK inhibitor: inactive; LmPK inhibitor: inactive; CHX counter: 37.4; Shiga toxin inh: 93.7; Giardia FBPA inh: inactive

How did COc1ccc(C(=O)NCCSC2CCCCC2)cc1 do in these assays?
RE007 growth inh: inactive; TbPYK inhibitor: inactive; LmPK inhibitor: inactive; CHX counter: 42; Shiga toxin inh: 80; Giardia FBPA inh: inactive
